This is a sample that favours compounds with a hit; in the whole collection about 12% have one here.
HP1b chromo inh – blocks HP1-beta chromodomain binding to methylated histone tails; 0.56% of 390,000 active; AID 540317; P83916; AlphaScreen HP1-beta / biotin-H3K9me3 peptide binding; Potency, µM (series often up to 114 µM), without a hit: at the top dose activity change, negative = inhibition, most hits filed as inhibitors; note: nearly all actives have a fitted effect of over 70% in size
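HP1-beta protein (50 nM final) preincubated 30 min at room temperature with biotinylated H3(1-18)K9me3 peptide (50 nM) in PBS pH 7.4, 0.01% Tween-20, then compound added for 30 min. AlphaScreen streptavidin donor/nickel chelate acceptor beads (10 ug/mL final), 30 min dark, luminescence read.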
G9a block – inhibitors of human histone lysine methyltransferase G9a. Q96KQ7. G9a H3K9 monomethylation, AlphaScreen, 2 h. Potency, µM (highest dose often 102 µM), without a hit: top-dose activity, negative = inhibition, actives largely listed as inhibitors. 8.8% of 350,000 active. AID 504332; note: % is set by controls: 0 for no effect and ±100 for the full control effect; nearly all actives have a fitted effect of over 75% in size
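AlphaScreen detection with an anti-monomethyl H3K9 antibody quantified product after a 2 h room-temperature reaction containing 500 nM biotinylated H3K9 peptide, 20 µM SAM and 20 nM enzyme, which had been preincubated 15 min with compound.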
Sfp inh – blocks B. subtilis Sfp PPTase activity | Q9F4F7 | AID 1490 | Potency, µM, for the others: largest response in the series, negative = inhibition, actives largely listed as inhibitors | 3.5% of 310,000 active | Biochemical Sfp PPTase activity, qHTS;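 note: the enzyme is Sfp with the accession as filed and its product quenches rhodamine fluorescence; 0% = enzyme reaction without inhibitor and -100% = no enzyme wells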
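Fluorescence-quenching assay: 15 nM Sfp-PPTase preincubated 15 min at room temperature with compound, then 5 uM rhodamine-CoA and 12.5 uM BHQ-2-labelled YbbR peptide added. Fluorescence (ex 525/em 598 nm) read at start and after 30 min; difference gives rate.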
JMJD2A Tudor inh – blocks the human JMJD2A Tudor domain; Potency, µM (doses to about 114 µM), for inactives: at the top dose activity change, negative = inhibition, usual class: inhibitors; O75164; 4.4% of 390,000 active; AlphaScreen JMJD2A-Tudor / H3K4me3 peptide binding; note: % is set by controls: 0 for no effect and ±100 for the full control effect; nearly all actives have a fitted effect of over 50% in size
L3MBTL1 inh – L3MBTL1 (human) inhibition; Potency, µM (series often up to 57.1 µM), inactives show at the top dose activity, negative = inhibition, usual class: inhibitors; 0.66% of 230,000 active; AlphaScreen L3MBTL1–H3K9me1 peptide binding; note: % is set by controls: 0 for no effect and ±100 for the full control effect; nearly all actives have a fitted effect of over 60% in size
Target sequence (Q9Y468 whole entry, looked up): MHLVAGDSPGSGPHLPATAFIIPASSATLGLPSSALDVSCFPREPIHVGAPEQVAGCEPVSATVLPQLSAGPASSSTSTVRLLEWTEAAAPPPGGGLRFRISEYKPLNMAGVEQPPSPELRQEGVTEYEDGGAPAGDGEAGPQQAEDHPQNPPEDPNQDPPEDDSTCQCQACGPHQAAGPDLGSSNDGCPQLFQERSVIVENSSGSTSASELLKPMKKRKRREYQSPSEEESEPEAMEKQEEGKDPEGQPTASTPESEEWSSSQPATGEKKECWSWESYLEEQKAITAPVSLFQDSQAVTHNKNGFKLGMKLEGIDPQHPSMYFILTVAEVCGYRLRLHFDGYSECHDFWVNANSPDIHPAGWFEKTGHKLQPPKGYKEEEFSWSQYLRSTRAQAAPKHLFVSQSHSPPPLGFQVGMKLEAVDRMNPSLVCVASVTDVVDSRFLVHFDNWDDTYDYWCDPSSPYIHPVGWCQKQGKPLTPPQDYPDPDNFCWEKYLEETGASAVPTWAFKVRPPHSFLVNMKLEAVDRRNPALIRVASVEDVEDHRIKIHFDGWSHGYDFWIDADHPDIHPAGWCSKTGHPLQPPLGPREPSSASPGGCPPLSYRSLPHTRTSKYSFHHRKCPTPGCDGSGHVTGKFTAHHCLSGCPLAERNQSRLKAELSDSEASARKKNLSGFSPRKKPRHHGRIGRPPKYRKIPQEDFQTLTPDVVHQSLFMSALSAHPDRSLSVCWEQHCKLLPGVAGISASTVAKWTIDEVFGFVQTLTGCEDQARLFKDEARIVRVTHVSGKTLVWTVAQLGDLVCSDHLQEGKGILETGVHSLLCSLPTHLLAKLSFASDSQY
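First, the protein-peptide complex forms for 30 min at room temperature (L3MBTL1 50 nM, biotinylated H3K9me1 peptide 75 nM). Next, compounds are pin-transferred and incubated 30 min. Finally, AlphaScreen beads are added and read after 30 min.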
BAZ2B block – BAZ2B (human) inhibition; AlphaScreen BAZ2B-H3K14Ac peptide displacement; Potency, µM (titrated, usually from 114 µM), inactives show top-dose activity change, negative = inhibition, usual class: inhibitors; 4.4% of 360,000 active; note: % is set by controls: 0 for no effect and ±100 for the full control effect; nearly all actives have a fitted effect of over 60% in size
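BAZ2B (50 nM) with biotin-H3(5-23)K14Ac peptide (50 nM) in PBS pH 7.4, 0.01% Tween-20, preformed 30 min, then compound 30 min at room temperature; top concentration 110uM. AlphaScreen streptavidin donor/nickel chelate acceptor beads (10 ug/mL final), 20 min dark, signal read.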
Numbers without * were called inactive; ? = inconclusive; . = no result shown; [ ] = another dose, or the depositor's remark. Calls come from the whole dose curve; as a rule, active = well fitted curve in the direction sought with a large enough effect; inconclusive = small, poorly fitted or top-dose-only effect, or another doubt; inactive = no such curve, though single readings can be large; an effect the other way counts as inactive or inconclusive. Potency is the fitted concentration of half-maximal effect.

SMILES	HP1b chromo inh	G9a block	Sfp inh	JMJD2A Tudor inh	L3MBTL1 inh	BAZ2B block
C/C(=N/NC(=O)c1ccccc1O)c1ccc(N2C(=O)C3CCCCC3C2=O)cc1 (stereo not drawn)	31.1%	-0.9%[59 µM]	1.9%	-2.7%	0.5%	-7.2%
CCOc1ccc(OCC)c(NS(=O)(=O)c2cc(-c3onc(C)c3C)ccc2OC)c1	42.7%	5.5%[59 µM]	.	0.0%	.	2.1%
CCOC(=O)CSc1nnc(Cc2cc(=O)[nH]c(=O)[nH]2)n1-c1ccc(Cl)cc1	4.8%	50.1µM*	-2.9%	?	2.0%	-0.6%
CN(C)c1cccc(N=C2C=C(N3CCOCC3)CC(C)(C)C2)c1	-11.4%	3.16µM*	23.7%	50.1µM*	-6.0%	-2.9%
COc1cc(NC(=O)c2cc3cccc(OC)c3o2)cc(C(=O)Nc2cccc(C(F)(F)F)c2)c1	15.0%	-33.7%[59 µM]	12.5%	-30.3%	.	-11.3%
CCc1cc(-c2oncc2-c2ccc(OC)cc2)c(O)cc1OC	.	.	-21.8%	.	.	.
O=C(NC(=S)NNS(=O)(=O)c1ccc(Cl)cc1)c1cccnc1	21.6%	50.1µM*	17.2%	-14.3%	3.8%	1.8%
CC(c1ccccc1)n1c(-c2ccc(C(C)(C)C)cc2)n[nH]c1=S (stereo not drawn)	12.7%	31.6µM*	10.0%	?	-3.0%	?
CCn1cnc2c(Nc3ccc(CCC(=O)N=C(N)N)cc3)nc(C#N)nc21	.	.	.	-8.9%	.	.
COc1cc(C(=S)N2CCOCC2)ccc1OC(=O)c1ccccc1C	-4.9%	.	-14.5%	-27.2%	-1.7%	?
O=C(NCC1CCCO1)c1cc(Br)c(Br)s1 (stereo not drawn)	44.4%	30.8%	10.1%	0.7%	.	3.0%
COc1cccc(/C=C/c2nc(S(=O)(=O)c3ccccc3)c(N(C)C)o2)c1	26.0%	-17.6%	-2.1%	-4.1%	.	-4.0%
Cc1ccc(OCc2nnc(SCc3nc4ccccc4[nH]3)n2Cc2ccco2)cc1	11.4%	14.1µM*	12.9%	?	-9.6%	?
O=C(O)c1ccc(CSCc2ccccc2Cl)o1	37.3%	-44.6%	21.4%	-14.8%	.	-19.5%
O=C(N/N=C/c1cc2c(cc1Br)OCO2)c1cc2ccccc2o1	26.2%	39.8µM*	-22.4%	-25.4%	.	-25.2%
COc1cc(/C=C/c2cccc[n+]2C)ccc1OCC(=O)Nc1ccccc1C	-9.8%	-6.6%[59 µM]	16.5%	-4.2%	.	-22.6%
Cc1ccc(-c2nn(-c3cccc(F)c3)cc2CN(Cc2nccn2C)C(C)C)o1	?	10µM*	39.8µM*	?	-11.1%	?
O=C(CSc1ncccn1)Nc1ccc2[nH]c(=O)[nH]c2c1	25.7%	14.1µM*	.	-6.2%	3.3%	9.3%
O=C(CN(C1CCCCC1)S(=O)(=O)c1ccc(F)cc1)NCC1CCCO1 (stereo not drawn)	?	.	.	25.1µM*	.	.
Cn1ncc2c(=O)[nH]c(N)nc21	1.3%	.	.	-9.8%	.	.
COc1ccc(S(=O)(=O)Nc2c(O)c3ccccc3oc2=O)cc1	18.7%	-35.6%[12.7 µM]	20.2%	-7.9%	.	29.3%
CCC1=NN2C(=N)/C(=C\c3ccc(OCCOc4ccccc4)c(OC)c3)C(=O)N=C2S1	.	-73.3%	12.0%	.	2.2%	-4.3%
Cc1cc(C)n2nc(C(=O)Nc3cccnc3)nc2n1	24.2%	-27.1%[12.7 µM]	-1.5%	-12.7%	.	16.4%
COCCCNC(=O)CSc1nc2c(sc3ccccc32)c(=O)n1CCc1ccc(OC)c(OC)c1	10.8%	0.4%[59 µM]	.	-30.0%	.	-1.2%
O=C(CN1CCN(c2ccccn2)CC1)NCCc1ccccc1	45.9%	11.1%[59 µM]	-0.9%	-13.7%[11.4 µM]	0.6%	2.9%
SMILES	HP1b chromo inh	G9a block	Sfp inh	JMJD2A Tudor inh	L3MBTL1 inh	BAZ2B block
CCOc1cc(/C=C2\SC(=S)N(NC(=O)c3cccnc3)C2=O)ccc1O	?	10.5%[12.7 µM]	-6.8%	-34.5%	-22.6%	10µM*
Cc1cccc(Nc2ccccc2C(=O)OCC(=O)NCc2ccco2)c1C	-14.6%	-11.6%[0.0925 µM]	-2.7%	44.7µM*	-16.4%	50.1µM*
c1ccc(CCCN2CCN(c3ccccn3)CC2)cc1	?	39.8µM*	-18.8%	25.1µM*	-4.6%	?
O=C1NC(Cc2ccccc2)C(=O)N1Cc1ccccc1 (stereo not drawn)	12.9%[57 µM]	.	.	-5.5%	.	.
COc1ccc(OC)c2sc(N(CCN(C)C)C(=O)c3ccc4ccccc4c3)nc12	-19.3%[57 µM]	15.8µM*	?	?	.	?
CC(C)COC(=O)c1ccc2c(c1O)C(=O)c1ccccc1C2=O	?	?	-28.1%	7.94µM*	.	10µM*
O=C(O)COc1ccccc1/C=N/NC(=O)CNC(=O)c1ccco1	31.9%	-5.5%	-8.5%	-18.9%	.	-24.4%
Cc1ccc(CNC(=O)c2ccc3c(c2)NC(=O)CS3)cc1	36.6%	37.8%[59 µM]	1.3%	3.0%	.	0.1%
CC(=O)NC(CC(=O)N1CCN(C(C)=O)CC1)c1ccccc1 (stereo not drawn)	22.7%	.	7.4%	-14.7%	.	-3.1%
O=C(CSc1nnc(-c2cccnc2)o1)c1cc2ccccc2oc1=O	11.1%	?	?	-20.1%	-7.6%[11.4 µM]	-6.4%
COc1ccc(OC)c(S(=O)(=O)N2CCN(S(=O)(=O)c3ccc4c(c3)OCCO4)CC2)c1	.	.	.	-13.0%	.	.
COc1ccc(Nc2nc3ccccc3c(=O)[nH]2)cc1	-4.3%	79.4µM*	16.4%	-13.2%[11.4 µM]	.	-26.1%
N#CCc1c(C#N)c(N)nc(N2CCN(S(=O)(=O)c3ccccc3F)CC2)c1C#N	44.3%	-0.5%	7.3%	-4.9%	.	-36.7%
CCSc1nc2c(c(-c3ccc(C)o3)c1C#N)CCCC2	57.8%	?	?	84.3%	53.1%	10.2%
CCOc1ccc(CCNC(=O)CCS(=O)(=O)c2ccc(Cl)cc2)cc1OCC	22.2%	73.2%	6.2%	-1.4%	.	-3.4%
Cc1c(O)nc(SCC(=O)Nc2nccs2)n(-c2ccccc2F)c1=O	6.6%	15.7%	-4.3%	-15.9%	.	-10.4%
CCOc1ccccc1NC(=O)Cn1c(=O)n(Cc2ccc(C(=O)NCCCOC)cc2)c(=O)c2ccccc21	26.1%	0.0%[59 µM]	.	-2.0%	.	0.1%
CCOC(=O)c1sc(NC(=O)c2cncc(Br)c2)nc1C	.	7.0%[59 µM]	16.6%	.	1.4%	7.2%
C/C(=C/c1ccccc1)C(=O)N1CCC(C)CC1	40.0%	23.8%	4.2%	-0.3%	5.1%	-2.9%
COC(=O)c1ccc(CSc2nnc3n(Cc4ccccc4OC)c(=O)c4ccccc4n23)o1	10.3%	44.7µM*	-23.4%	-22.6%	-4.6%	-31.6%
CCN(c1ccccc1)S(=O)(=O)c1ccc(OC)c(NC(=O)c2c(C)noc2C)c1	22.0%	-38.8%	.	0.7%	-0.9%	3.4%
CCOc1ccc(-c2nc(S(=O)(=O)c3ccccc3)c(NCc3cccnc3)o2)cc1	5.4%	44.7µM*	-7.1%	?	-20.2%	?
CCCCN=Cc1sc2ccc(OCC)cc2c1O	?	?	0.8%	28.2µM*	.	79.4µM*
Cc1ccccc1CNC(=O)C1CCCN(c2nnc(C)c3c(C)n(-c4ccccc4)nc23)C1 (stereo not drawn)	14.4%	56.2µM*	-8.1%	?	.	?

Assay outcomes deposited in PubChem by National Center for Advancing Translational Sciences (NCATS).
